Calls of active or inactive are those of the source. A call without a number means that no potency is given here. Calls follow the shape of the dose curve; as a rule, active = well fitted activation curve with a large enough effect in the repeat runs; inconclusive = weak or mixed curves; inactive = flat fitted curve, though single readings scatter.
Experiment: A CellTox Green Cytotoxicity Assay to monitor cytotoxicity in HepG2 cells - 0 hour (AID 1224882); also: nearly all actives have a fitted effect of over 35% in size
Conditions: CellTox Green fluorescence; series mostly up to 76.8 µM
Excerpt: National Center for Advancing Translational Sciences [NCATS]
NIH Chemical Genomics Center [NCGC]
U.S. Environmental Protection Agency [EPA]
National Institutes of Environmental Health Sciences [NIEHS]
National Toxicology Program [NTP]
Cell-based models are critical for drug discovery. Determining the natural cytotoxic effects resulting from test compounds is an essential research activity. A CellTox Green Cytotoxicity Assay to monitor cytotoxicity in real time of continues cell culture during 40 hours of the compound treatment was used to screen Tox21 10K library compounds in HepG2 cells. CellTox Green Cytotoxicity Assay is a nonlytic, homogeneous, biofluorescent method to measure cytotoxicity in cell culture after experimental manipulation. The assay system uses a proprietary asymmetric cyanine dye that is excluded from viable cells but preferentially stains the dead cell's DNA. […] Viable cells produce no appreciable increases in fluorescence. Therefore, the fluorescence signal produced by the binding interaction with dead cell DNA is proportional to cytotoxicity.
The mixture of HepG2 cell suspension and reagents were dispensed at 600cells/6 ul/well in 1536-well tissue culture treated black solid bottom plates using a Multidrop dispenser. After the assay plates were incubated at a 37 C/5% CO2 incubator for 5 hours, 23 nL of compounds dissolved in DMSO, positive and negative controls was transferred to the assay plate by a pintool work station. The plates were incubated at 37 C for 40 hours. The fluorescence intensity were measured at 0h, 8h, 16h, 24h, 32h and 40h time points using ViewLux plate reader during compound treatment.
Potency is read from the fitted curve at half-maximal effect.

| SMILES | Potency | cytotoxicity |
| --- | --- | --- |
| CCCOCCC | inactive | – |
| COc1ccc2nc(NC(=O)Nc3ccccc3)sc2c1 | inactive | – |
| CC(=O)N[C@@H](CC(C)C)C(=O)O | inactive | – |
| CN1CCN(C2=Nc3cc(F)ccc3Cc3ccccc32)CC1 | inactive | – |
| CC(C)NC[C@@H](O)COc1cccc2ccccc12 | inactive | – |
| O=C(O)CN(CCN(CC(=O)O)CC(=O)O)CCN(CC(=O)O)CC(=O)O | – | 20.5% [at 15.8 µM] (inactive) |
| O=C1CCCc2ccccc21 | inactive | – |
| CCOC(=O)C(Br)c1ccccc1 (stereo not given) | inactive | – |
| O=C1N(c2ccccc2)c2ccccc2C1(Cc1ccncc1)Cc1ccncc1 | inactive | – |
| CN1[C@@H]2CC[C@H]1CC(OC(=O)c1c[nH]c3ccccc13)C2 (stereo not given in full) | inactive | – |
| Cc1cc(NS(=O)(=O)c2ccc(N)cc2)nc(C)n1 | inactive | – |
| CCOC(=O)c1ccccc1O | inactive | – |
| Cc1cccc(C)c1NC(=O)CN1CCCCCC1 | inactive | – |
| CCCc1c2oc(C(=O)O)cc(=O)c2cc2c(=O)cc(C(=O)O)n(CC)c12 | inactive | – |
| CCOC(=O)[C@H](CCc1ccccc1)N[C@@H](C)C(=O)N1Cc2cc(OC)c(OC)cc2C[C@H]1C(=O)O | inactive | – |
| CC(C)OC(C)C | inactive | – |
| ClC(Cl)Cl | inactive | – |
| CCOC(=O)COc1ccc2c(c1)CC(NCC(O)c1cccc(Cl)c1)CC2 (stereo not given) | inactive | – |
| CC(Oc1c(Cl)cccc1Cl)C1=NCCN1 (stereo not given) | inactive | – |
| C=CCc1cc(OC)c(O)c(C(=O)NCCO)c1 | inactive | – |

| SMILES | Potency | cytotoxicity |
| --- | --- | --- |
| Cc1cc2nc(N)sc2cc1C | inactive | – |
| O=C1CCC(C2CCCCC2)CC1 | 38.9 µM (active) | – |
| c1ccc(CN(CC2=NCCN2)c2ccccc2)cc1 | inactive | – |
| CCOC(=O)NCCC[Si](OCC)(OCC)OCC | inactive | – |
| C=Cc1ccccc1 | inactive | – |
| CC(C)(C)C1CCCCC1=O (stereo not given) | inactive | – |
| CCOC(=O)c1cc(=O)c2c(OCC(COc3cccc4oc(C(=O)OCC)cc(=O)c34)OC(=O)[C@@H](N)CCCCN)cccc2o1 | inactive | – |
| Cc1cn([C@@H]2O[C@H](CO)[C@@H](O)[C@@H]2F)c(=O)[nH]c1=O | inactive | – |
| Cn1cnc2c(F)c(Nc3ccc(Br)cc3Cl)c(C(=O)NOCCO)cc21 | inactive | – |
| COc1cc2c(cc1N)oc1ccccc12 | inactive | – |
| CCCN(CCC)C(=O)C(CCC(=O)O)NC(=O)c1ccccc1 (stereo not given) | inactive | – |
| Oc1ccccc1C=NCc1ccccc1 | inactive | – |
| CCCCCCn1c(=O)c2c(ncn2C)n(C)c1=O | inactive | – |
| CCCCc1ccc2nc(NC(=O)OC)[nH]c2c1 | inactive | – |
| O=C(O)[C@@H](O)[C@H](O)[C@H](O)[C@@H](O)C(=O)O | inactive | – |
| C1CCOC1 | inactive | – |
| CCC(=O)c1ccc2c(c1)N(CCCN(C)C)c1ccccc1S2 | inactive | – |
| CC(C)C1=CC2=CC[C@@H]3[C@](C)(CCC[C@@]3(C)C(=O)O)[C@H]2CC1 | inactive | – |
| FC(F)(F)C(F)(F)C(F)(F)C(F)(F)C(F)(F)C(F)(F)C(F)(F)C(F)(F)Br | inactive | – |
| O=C(Cl)c1cccc([N+](=O)[O-])c1 | inactive | – |

From PubChem BioAssay (Tox21)
